# PubChem BioAssay AID602385 (Sanford-Burnham Center for Chemical Genomics, 2012)
# Among all 2,300 compounds or so, about 180 (7.8%) were called active.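 Rule for the calls: active = average inhibition of at least 30% in the single-concentration confirmation test; inactive = the rest.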 A selection follows.
# Molecular target: DNA (cytosine-5)-methyltransferase 1 (Homo sapiens) (UniProt P26358)
# Assay: DNMT1 methyltransferase inhibitor retest, confirmation, biochemical, molecular beacon, fluorescence, single concentration (AID 602385)
# Conditions: DNMT1 molecular beacon HinP1I cleavage, at 10 µM, hits give high values
# DNA (cytosine-5)-methyltransferase 1 (Homo sapiens), sequence (P26358 504-1616 limits assumed): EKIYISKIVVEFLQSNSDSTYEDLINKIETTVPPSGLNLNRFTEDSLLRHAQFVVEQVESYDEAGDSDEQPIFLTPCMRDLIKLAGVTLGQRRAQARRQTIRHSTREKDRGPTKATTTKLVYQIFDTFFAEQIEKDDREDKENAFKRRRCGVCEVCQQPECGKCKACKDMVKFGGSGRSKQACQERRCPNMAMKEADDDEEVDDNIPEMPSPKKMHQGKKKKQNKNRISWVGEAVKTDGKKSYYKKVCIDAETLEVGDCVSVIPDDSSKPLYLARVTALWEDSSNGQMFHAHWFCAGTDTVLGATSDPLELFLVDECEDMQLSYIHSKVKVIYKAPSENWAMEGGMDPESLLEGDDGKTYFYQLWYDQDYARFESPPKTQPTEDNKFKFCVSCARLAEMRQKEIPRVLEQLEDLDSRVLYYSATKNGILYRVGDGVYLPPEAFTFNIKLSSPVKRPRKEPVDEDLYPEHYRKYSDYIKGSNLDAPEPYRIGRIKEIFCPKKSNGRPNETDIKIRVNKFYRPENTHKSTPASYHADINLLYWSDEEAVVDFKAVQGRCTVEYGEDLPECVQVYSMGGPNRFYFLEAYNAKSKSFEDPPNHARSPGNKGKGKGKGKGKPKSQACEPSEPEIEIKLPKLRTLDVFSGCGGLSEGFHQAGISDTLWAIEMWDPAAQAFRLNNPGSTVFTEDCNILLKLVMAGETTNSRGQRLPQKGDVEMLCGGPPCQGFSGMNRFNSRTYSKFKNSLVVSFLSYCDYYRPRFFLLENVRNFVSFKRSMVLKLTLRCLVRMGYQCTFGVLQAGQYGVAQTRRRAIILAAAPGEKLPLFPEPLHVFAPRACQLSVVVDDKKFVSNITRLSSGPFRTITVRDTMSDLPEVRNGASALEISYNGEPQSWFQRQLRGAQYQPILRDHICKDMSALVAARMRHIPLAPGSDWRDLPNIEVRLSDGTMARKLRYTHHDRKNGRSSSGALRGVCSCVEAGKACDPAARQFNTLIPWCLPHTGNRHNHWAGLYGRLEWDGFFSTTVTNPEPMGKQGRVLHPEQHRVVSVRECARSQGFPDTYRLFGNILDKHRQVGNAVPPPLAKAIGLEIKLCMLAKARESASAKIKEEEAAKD
row,SMILES,inhibition
1,C/C(=N\Nc1ccc(S(N)(=O)=O)cc1[N+](=O)[O-])c1cccs1,1.78% (inactive)
2,CCOC(=O)N1CC=C2C(C#N)=C(N)C(C#N)(C#N)[C@H](c3cccs3)[C@H]2C1,9.81% (inactive)
3,CC1(C(=O)NS(=O)(=O)c2ccccc2)CCN1C(=O)C/C=C/c1ccccc1 (centres undefined),0.79% (inactive)
4,O=C(CCNC(=O)c1ccccc1)NN=Cc1ccc(Br)o1,2.65% (inactive)
5,Nc1cc2c(cc1Br)-c1ccc(F)cc1C2=O,-0.64% (inactive)
6,Cc1ccc(/C=C/C(=O)Nc2ccc([N+](=O)[O-])c(NC(=O)/C=C/c3ccc(C)o3)c2)o1,40.8% (active)
7,COc1ccc2[nH]c(=O)c(-c3noc(-c4ccc(F)cc4)n3)cc2c1,0.63% (inactive)
8,O=C(COC(=O)/C=C/c1cn(-c2ccccc2)nc1-c1cccnc1)Nc1ccc(Cl)cc1Cl,1.69% (inactive)
9,O=C(Oc1ccc(-c2nc(-c3ccccn3)no2)cc1)c1ccccc1,29% (inactive)
10,NC(CSC(c1ccccc1)(c1ccccc1)c1ccc(-c2ccccc2)cc1)C(=O)O (centres undefined),30.5% (active)
11,O=C(Cn1nnc(-c2ccccc2)n1)N/N=C/c1ccc(-c2ccc(Cl)cc2)o1,2.46% (inactive)
12,O=C(COC(=O)c1ccc(F)cc1F)Nc1ncccn1,2.67% (inactive)
13,CCOC(=O)/C(C#N)=C/c1ccc(OCC(=O)Nc2ccccc2)c(OC)c1,4.96% (inactive)
14,CCOC(=O)c1cccc(NC(=O)C2CCCN(S(=O)(=O)c3cnc[nH]3)C2)c1 (centres undefined),1.94% (inactive)
15,O=C(c1cccs1)N1CCC(c2nc3ccccc3s2)CC1,1.54% (inactive)
16,CCOc1cc(NC(=O)c2ccco2)c(OCC)cc1NC(=O)COc1ccccc1,0.94% (inactive)
17,CN(CCOc1ccccc1)C(=O)c1cc(-c2ccco2)nc2ccccc12,3.76% (inactive)
18,CCc1ccc(NC(=O)CS(=O)CC(=O)NCCCc2ccccc2)cc1 (centres undefined),2.37% (inactive)
19,C=CCn1c(=S)[nH]c2scc(-c3ccco3)c2c1=O,8.63% (inactive)
20,NC1=CC(=O)C(=O)c2cccnc21,58.8% (active)
21,COc1ccc(CC(=O)Nc2ccc(-c3nnc(-c4ccc(C)cc4)o3)cc2)cc1,-0.08% (inactive)
22,CCN1CCN(Cc2nc3c(c(=O)n(C)c(=O)n3C)n2CC(=O)c2ccccc2)CC1,0.76% (inactive)
23,O=C(COC(=O)c1ccccc1O)NCc1ccco1,3.59% (inactive)
24,COc1cc(-c2nnc(NC(=O)CS(=O)(=O)c3ccc(Cl)cc3)o2)cc(OC)c1OC,7.33% (inactive)
25,O=C1CCCC(O)=C1C=NCCc1ccccc1,0.99% (inactive)
26,COc1ccc(NC(=O)CN(C)C(=O)c2cc(C3CC3)nn2-c2ccccc2)cc1,-1% (inactive)

row,SMILES,inhibition
1,Cc1ccc2[nH]c(=O)c(-c3nc4c(C)cccn4c3NCc3ccco3)cc2c1,-1.18% (inactive)
2,C=C(C)C(=O)Nc1cccc(C2=NOC3(C2)C[C@H](C(N)=O)N(C(=O)C(c2ccccc2)c2ccccc2)C3)c1 (some centres undefined),20.2% (inactive)
3,CCCCNC(=O)CCn1c(=O)c2ccccc2n(Cc2cc(C)ccc2C)c1=O,2.63% (inactive)
4,COc1cccc(C(=O)Nc2ccc(N3CCCC3)cc2)c1,20.5% (inactive)
5,c1ccc2cc3[nH]c(CN4CCCCC4)nc3cc2c1,3.8% (inactive)
6,CCN1C(=O)c2cccc3c(N)ccc1c23,2.42% (inactive)
7,C=CC1=C(C(=O)O)N2C(=O)[C@@H](NC(=O)/C(=N\OCC(=O)O)c3csc(N)n3)[C@H]2SC1,4.47% (inactive)
8,O=c1[nH]c(/C=C/c2cccc(Br)c2)nc2ccccc12,3.81% (inactive)
9,Cc1ccc(N=C2NC(=O)/C(=C/C=C/c3ccco3)S2)cc1C,10.4% (inactive)
10,COc1ccc(Cl)cc1NC(=O)CCS(=O)(=O)c1ccc(Br)cc1,21.9% (inactive)
11,COc1ccc(OC)c(NC(=O)c2cc(-c3cc(F)ccc3OCC3CCCO3)n[nH]2)c1 (centres undefined),3.2% (inactive)
12,COC(=O)CCCCC1=CCC2C(=O)C=C(O)C2C1 (centres undefined),13.6% (inactive)
13,COc1ccc2c(c1)c(=O)c(C(=O)c1ccc(Cl)cc1)cn2CC(=O)Nc1ccc(F)cc1,0.08% (inactive)
14,CC(=O)Nc1ccccc1Sc1ccc2c3c(cccc13)C(=O)N(c1ccc(C)cc1)C2=O,1.49% (inactive)
15,COc1ccc(CC(=O)Nc2ccc(-c3nnc(-c4ccccc4)o3)cc2)cc1,3.13% (inactive)
16,NNc1cccc(C=Cc2ccccc2)cc1=O,1.25% (inactive)
17,COc1ccc(-n2c(SCC(=O)Nc3sc4c(c3C#N)CCCC4)nnc2-c2ccc(O)cc2)cc1,18.9% (inactive)
18,CC1CN(C(=O)c2ccccc2NS(=O)(=O)c2cccc([N+](=O)[O-])c2)CC(C)O1 (centres undefined),1.75% (inactive)
19,c1ccc2cc3c(NCCN4CCOCC4)ccnc3cc2c1,23.4% (inactive)
20,Cc1ccc(-c2cc(C(=O)NCc3cn(C)nc3C)c3cc(Br)ccc3n2)cc1,8.12% (inactive)
21,O=C(COc1ccc(/C=N/NC(=O)c2ccc(O)cc2)cc1)Nc1ccc([N+](=O)[O-])cc1,39.5% (active)
22,CS(=O)(=O)c1ccc2c(c1)SC1=NC(=O)/C(=C/c3ccco3)C(=N)N12,16.9% (inactive)
23,O=C(Nc1cccc(-c2nc3ccccc3[nH]2)c1)c1ccc(C(=O)Nc2cccc(-c3nc4ccccc4[nH]3)c2)cc1,7.67% (inactive)
24,O=C(Nc1cccc(F)c1)c1cc(-c2ccco2)nc2ccccc12,1.53% (inactive)
25,CC(C)(C)N(Cc1ccccc1)C(=O)c1ccncc1,0.76% (inactive)
26,N#Cc1ccccc1CN1C(=O)S/C(=C/c2cccn2-c2cccc(C(=O)O)c2)C1=O,12.5% (inactive)

row,SMILES,inhibition
1,CC(C)(C)NC(=O)CSC(=Nc1ccccc1F)NC#N,5.5% (inactive)
2,CCOc1ccccc1/C=c1\sc2nc(-c3ccco3)nn2c1=O,5.32% (inactive)
3,CC1(C)Cc2nc3sc4c(SCC(=O)NC(c5ccccc5)c5ccccc5)ncnc4c3cc2CO1,2.65% (inactive)
4,COc1ccc(C(=O)OCC(=O)Nc2cccc(C(C)=O)c2)cc1OC,5.6% (inactive)
5,CCCCCCc1cc2cc(-c3nnc(-c4ccccc4)o3)c(=O)oc2cc1O,1.72% (inactive)
6,CSc1ccc(CNC(=O)c2ccc(NC(=O)C3=CSCCO3)cc2)cc1,5.27% (inactive)
7,CCOC(=O)C(NC(=O)CC(C)C)(Nc1sc2c(c1C(N)=O)CCCC2)C(F)(F)F (centres undefined),38.7% (active)
8,Cc1ccc(C(=O)NNC(=O)c2cc3cc4ccccc4nc3s2)cc1,3.71% (inactive)
9,O/N=C1\CC2(Cc3nonc31)OCCO2,2.08% (inactive)
10,Cc1onc(-c2ccccc2)c1C(=O)Nc1ccccc1C#N,1.14% (inactive)
11,COc1ccc2sc(-c3ccc(S(C)(=O)=O)cc3)c(-c3ccc(C(N)=O)cc3)c2c1,2.28% (inactive)
12,CCNC(=O)C1CCCN(C(=O)c2cc(F)ccc2C)CC1 (centres undefined),2.4% (inactive)
13,C=CCn1c(=NC(=O)c2ccc(S(=O)(=O)N3CCCC3)cc2)sc2cc(NC(C)=O)ccc21,1.72% (inactive)
14,Cc1ccc(Cc2cncc(O)c2)cc1S(=O)(=O)O,2.5% (inactive)
15,O=C(c1ccc(CS(=O)(=O)c2ccccc2)o1)N1CCN(c2ccccc2)CC1,0.25% (inactive)
16,COc1ccc(OCC(=O)NNC(=O)c2ccc(-c3ccccc3)cc2)cc1,1.62% (inactive)
17,CC(=O)Nc1ccc(SCC(=O)NC(=O)c2ccc(Cl)cc2)cc1,2.15% (inactive)
18,O=C(COC(=O)CCC(=O)c1cccs1)NCc1ccco1,3.72% (inactive)
19,O=C(NNc1ccccn1)c1ccc(Cl)nc1,0.99% (inactive)
20,COc1ccc(NC(=O)CCn2ccnc2)c(OC)c1,3.76% (inactive)
21,Cc1cc2nc(-c3ccco3)c(Cc3cccc(F)c3)n2c(C)c1Br,7.28% (inactive)
22,COc1ccc(C(=O)/C=C/c2ccc(-c3ccccc3)cc2)cc1CSCC(=O)O,28.4% (inactive)
23,CCOc1cc(CN2CCCC(CO)(Cc3ccc(F)cc3F)C2)ccc1OC (centres undefined),1.12% (inactive)
24,Cc1ccc(-c2nnc(-c3ccc(NC(=O)c4cccs4)cc3)o2)cc1,3.86% (inactive)
25,Cc1ccc(CNC(=O)CSc2nnc3c(n2)[nH]c2ccc(F)cc23)cc1,1.24% (inactive)
26,c1coc(-c2nc3nc4ccccc4n3nc2-c2ccco2)c1,0.83% (inactive)

row,SMILES,inhibition
1,Cc1cc(O)c(C(=O)/C=C/c2c(F)c(F)c(F)c(F)c2F)c(=O)o1,15.6% (inactive)
2,O=C(COc1ccc([N+](=O)[O-])cc1)Nc1ccc(N2CCCC2)cc1,6.61% (inactive)
3,O=C(Nc1nc(-c2ccco2)c(-c2ccco2)s1)c1ccco1,6.2% (inactive)
4,COc1ccc(Br)cc1/C=N/Nc1ccc(S(=O)(=O)Nc2ccccc2C(=O)O)cc1[N+](=O)[O-],97.7% (active)
5,O=C(CSc1nc2ccccc2c(=O)[nH]1)Nc1nc(-c2ccc(Br)cc2)cs1,41.9% (active)
6,C=CC[C@@H](CC(=O)N[C@H](CO)Cc1ccccc1)C(=O)N[C@@H](COC(=O)[C@@H](CC=C)Cc1ccc(F)cc1)Cc1c[nH]c2ccccc12,5.95% (inactive)
7,CCOc1ccc(CN2CCC(n3nccc3NC(=O)C3CC3)CC2)cc1CO,4.07% (inactive)
8,C=Cc1ccc(C(=O)N2CCCC(CCC(=O)N3CCN(c4ccccn4)CC3)C2)cc1 (centres undefined),1.51% (inactive)
9,O=C(CN1CCCSc2ccccc21)N1CCN(S(=O)(=O)c2cccc(F)c2)CC1,2.39% (inactive)
10,CC(Oc1ccccc1)C(=O)Nc1oc(-c2ccco2)c(-c2ccco2)c1C#N (centres undefined),1.51% (inactive)
11,O=C(CCS(=O)(=O)c1ccc(Br)cc1)NCCc1ccc(Cl)cc1,3.33% (inactive)
12,CCN(C(=O)CSc1nc(N)cc(=O)[nH]1)C1CCS(=O)(=O)C1 (centres undefined),4.21% (inactive)
13,COc1ccc(/C=C2\SC(=N)N(c3ccc(F)cc3)C2=O)cc1,-0.37% (inactive)
14,O=C(CCN1C(=O)C2C3C=CC(C3)C2C1=O)Nc1ccccc1F (centres undefined),1.42% (inactive)
15,CC(=O)c1ccc(NC(=O)c2ccc3c(Cl)c4c(nc3c2)CCCC4)cc1,2.16% (inactive)
16,CCOC(=O)c1c(NC(=S)NC(=O)/C=C/c2cccs2)sc(C)c1C,0.76% (inactive)
17,CCc1nn(-c2cc(Oc3cccc4ccccc34)nc(-c3ccccc3)n2)c(N)c1C#N,-0.43% (inactive)
18,CN(C)/C=C(/C(=O)c1ccc(Cl)cc1)S(=O)(=O)c1ccccc1,5.43% (inactive)
19,COc1ccc(Cc2nnc(NC(=O)Cc3cccs3)s2)cc1,87.7% (active)
20,Cc1ccccc1-n1cc(CNC(=O)CC2C(=O)NCCN2C/C=C/c2ccccc2)cn1 (centres undefined),0.15% (inactive)
21,Cc1ccc2cc(C)c(N3CCC(C)CC3)nc2c1,1.43% (inactive)
22,CCC/C=C(\CCC)C(NC(=O)Cc1ccccc1)c1ccc(C(=O)OC)cc1 (centres undefined),1.76% (inactive)
23,Cc1nnc(N/N=C/c2cccs2)[nH]c1=O,2.68% (inactive)
24,CN(Cc1nc2ccc(F)cc2[nH]1)Cc1nc(CC2CC2)no1,4.53% (inactive)
25,Cc1ccccc1NC(=O)CN1C(=O)N/C(=C\c2cccn2-c2cccc(C(=O)O)c2)C1=O,34.7% (active)
26,Oc1c(C(c2ccco2)N2CCC3(CC2)OCCO3)sc2ncnn12 (centres undefined),1.28% (inactive)
